Among all 360,000 compounds or so, about 25,000 (6.9%) were called active. Not shown: some 9% with an inconclusive outcome. Calls come from the whole dose curve; as a rule, active = well fitted inhibition curve with a large enough effect; inconclusive = small, poorly fitted or top-dose-only effect; inactive = flat fitted curve, though single readings scatter. For the sample, actives were picked, then their nearest neighbours and some compounds at random.
Biological target: Luciferin 4-monooxygenase (Photinus pyralis) (UniProt P08659)
Experiment: qHTS profiling assay for firefly luciferase inhibitor/activator using purifed enzyme and Km concentrations of substrates (counterscreen for miR-21 project); note: nearly all actives have a fitted effect of over 55% in size;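 for activity change, negative = inhibition: plate controls were vehicle for no effect and reference inhibitor for full effect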
Details: purified FLuc, luminescence inhibition; series mostly up to 57.5 µM; activity change, negative = inhibition: at the top concentration
Method in brief: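 Biochemical qHTS of compounds, final roughly 60 µM downward over six points, against 10 nM purified firefly luciferase using Km concentrations of substrates (10 uM D-luciferin, 10 uM ATP) in Tris acetate pH 7.5 buffer; luminescence output.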
Potency is the fitted concentration of half-maximal effect.

Sequence of Luciferin 4-monooxygenase (Photinus pyralis) (P08659 whole entry, looked up): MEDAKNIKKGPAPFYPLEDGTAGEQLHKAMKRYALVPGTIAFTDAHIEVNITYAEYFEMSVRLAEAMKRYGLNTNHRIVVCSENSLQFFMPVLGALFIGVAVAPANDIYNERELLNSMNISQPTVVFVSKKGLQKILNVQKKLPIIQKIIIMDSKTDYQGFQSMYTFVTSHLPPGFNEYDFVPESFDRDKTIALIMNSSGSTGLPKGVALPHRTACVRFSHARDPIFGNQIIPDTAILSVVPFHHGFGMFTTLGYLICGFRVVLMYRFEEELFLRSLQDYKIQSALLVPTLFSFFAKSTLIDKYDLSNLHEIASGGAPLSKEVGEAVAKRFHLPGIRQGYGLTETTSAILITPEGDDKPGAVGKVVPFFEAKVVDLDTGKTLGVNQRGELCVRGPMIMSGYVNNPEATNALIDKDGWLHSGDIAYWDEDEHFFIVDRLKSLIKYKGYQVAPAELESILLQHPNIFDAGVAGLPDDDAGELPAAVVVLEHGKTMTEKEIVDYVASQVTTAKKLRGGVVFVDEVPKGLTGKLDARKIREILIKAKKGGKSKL

Row | Compound | activity change, negative = inhibition | Potency
1 | O=C(NNC(=O)c1cccnc1)Nc1ccccc1 | -4.89% (inactive) | 
2 | COCCNC(=O)c1cc(-c2cccc(Cl)c2)on1 | -4.38% (inactive) | 
3 | Cc1nn(-c2ccc([N+](=O)[O-])cc2)c(N)c1-c1ccccc1 |  | 7.57 µM (active)
4 | COc1ccccc1-c1cc(C(F)(F)F)nc(S(=O)(=O)CCCC(=O)Nc2cc(C)ccc2O)n1 | 2.47% (inactive) | 
5 | COc1ccc(C2NC(=O)N(C)C3=C2C(=O)N(c2ccc(C(=O)O)cc2)C3)cc1 (stereo not drawn) | -6.88% (inactive) | 
6 | O=C(NCC1CCCO1)c1ccc(S(=O)(=O)Nc2ccc(F)cc2)cc1 (stereo not drawn) | 10.4% (inactive) | 
7 | CC(=O)Nc1ccc(S(=O)(=O)N2CCN(c3ccc([N+](=O)[O-])c(NCCN4CCOCC4)c3)CC2)cc1 | 2.44% (inactive) | 
8 | CC(C)COC(=O)c1ccc(NC(=O)C2C3C=CC(C3)C2C(=O)O)cc1 (stereo not drawn) |  | 19 µM (active)
9 | Cc1ccsc1C(=O)NCCc1ccco1 |  | 21.3 µM (active)
10 | CCN1CCN(Cc2c(O)ccc3oc(C)c(C(=O)Nc4ccc(C)cc4C)c23)CC1 | 5.5% (inactive) | 
11 | COc1ccc(N2C(=O)c3cccc4cccc(c34)C2=O)nn1 | -5.3% (inactive) | 
12 | O=C(NCCCN1CCCC1=O)c1ccc(S(=O)(=O)Nc2ccccc2)cc1 | -0.641% (inactive) | 
13 | CC1CCN(c2nc3ccc(C(=O)N4CCN(c5ccccc5)CC4)cc3s2)CC1 |  | 23.9 µM (active)
14 | COc1cccc(/C=C/c2ccc3ccccc3n2)c1OC(C)=O |  | 5.36 µM (active)
15 | Cc1nc2ccccc2c(=O)n1-c1ccc(NS(=O)(=O)c2ccc(F)cc2F)cc1 | 1.87% (inactive) | 
16 | CNC(=S)NNC(=O)c1ccc(N(C)C)cc1 | 3.3% (inactive) | 
17 | Cc1c(C)n2c(SCC(=O)N3CCCC3)nnc2[nH]c1=O | -1.87% (inactive) | 
18 | COc1ccc(C2=NC3(CCCCC3)N(CC(=O)Nc3ccc(C(C)C)cc3)C2=O)cc1 | 3.81% (inactive) | 
19 | CCOC(=O)c1ccc(NC(=O)CCS(=O)(=O)c2ccc3c(c2)oc(=O)n3C)cc1 | 1.12% (inactive) | 
20 | COc1cccc(CNC(=O)COC(=O)CN2C(=O)NC3(CCCCC3C)C2=O)c1 (stereo not drawn) | -1.62% (inactive) | 

Row | Compound | activity change, negative = inhibition | Potency
21 | COc1cc(OC)c(OC)cc1/C=C/c1nc2cc3ccccc3cc2c(=O)n1-c1ccc(F)c(Cl)c1 | -1.28% (inactive) | 
22 | CCCCCCn1nnc2sc(-c3ccccc3)cc2c1=O | -2.55% (inactive) | 
23 | O=C(Nc1ccc(Cl)cc1)Nc1ccc(Oc2cccnc2)nc1 | -28.9% (inactive) | 
24 | Cc1ccc(C)c(S(=O)(=O)c2nnn3c2nc(N2CCOCC2)c2sccc23)c1 | -0.222% (inactive) | 
25 | COc1ccc(CN2CCc3nc(Nc4ccccc4)ncc3C2)c(OC)c1OC | 2.56% (inactive) | 
26 | Cc1ccc(NC(=O)c2oc3ccc(S(=O)(=O)N4CCCCC4)cc3c2C)cc1Cl | -0.833% (inactive) | 
27 | COc1ccc2oc(=O)cc(-c3cc4ccccc4o3)c2c1 | 6.35% (inactive) | 
28 | CN(c1ccccc1)S(=O)(=O)c1cccc(NC(=O)Cc2c(F)cccc2Cl)c1 | -5.92% (inactive) | 
29 | CC(C)Oc1ccc(/C=C(\NC(=O)/C=C/c2ccco2)C(=O)NCCc2nc3ccccc3[nH]2)cc1 | 7.21% (inactive) | 
30 | Cc1cc(NC(=O)CC(C)C)cc(-c2nc3ncccc3o2)c1O | 2.31% (inactive) | 
31 | Cn1c(C(=O)Nc2cccc(C(F)(F)F)c2)cc2c(=O)n3ccccc3nc21 | -8.11% (inactive) | 
32 | CCCCC(=O)Nc1ccc2c(c1)OCCO2 |  | 21.3 µM (active)
33 | COc1ccc(CNC(=O)CCc2c(C)nn(-c3ccc(N4CCCC4)nn3)c2C)cc1 | 3.1% (inactive) | 
34 | CCc1ccc(CN(C)C(C)C(=O)Nc2ccc(S(=O)(=O)N3CCCC3)cc2)cc1 (stereo not drawn) | 2.76% (inactive) | 
35 | COc1cc(/C=N/NC(=O)c2cc(C)n(-c3ccc(F)cc3)c2C)cc(OC)c1O |  | 15.1 µM (active)
36 | CSc1ccccc1OCc1cc(C(=O)N(C)CCc2c(C)n[nH]c2C)no1 | -1.04% (inactive) | 
37 | O=C(CSCc1cnn(-c2ccccc2)c1-n1cccc1)NCc1ccccc1Br | 0.796% (inactive) | 
38 | Cc1ccnc(NS(=O)(=O)c2ccc(NC(=O)c3oc4ccc(F)cc4c3C)cc2)n1 |  | 26.9 µM (active)
39 | COc1ccc(NC(=O)NC(C)c2c(-n3cccc3)sc(C)c2C)cc1OC (stereo not drawn) | 2.57% (inactive) | 
40 | CCOc1ccccc1-c1cc(C(=O)N2CCOCC2)c2ccccc2n1 | 0.51% (inactive) | 

Row | Compound | activity change, negative = inhibition | Potency
41 | CC1CN(C(=O)N2CCC(C(=O)NCc3cccs3)CC2)c2ccccc2O1 (stereo not drawn) |  | 1.9 µM (active)
42 | O=[N+]([O-])c1cc(-c2nc(-c3ccccc3)no2)ccc1NCc1ccco1 | -8.68% (inactive) | 
43 | COc1ccc(CCNC(=O)c2ccc(-n3c(C)cc4c3CCCC4)cc2)cc1OC | -9.64% (inactive) | 
44 | O=C(Nc1ccncc1)c1ccc([N+](=O)[O-])cc1Cl | -8.87% (inactive) | 
45 | CCCCN(C(=O)c1ccc2ccccc2c1)c1c(N)n(CCCC)c(=O)[nH]c1=O | -2.3% (inactive) | 
46 | CCC(=O)c1ccc(OCC(=O)N(CC)CC2COc3ccccc3O2)cc1 (stereo not drawn) | 11.9% (inactive) | 
47 | O=C(CSc1nccn1Cc1ccc(F)cc1)NCc1ccccc1 | 1.89% (inactive) | 
48 | O=C(COc1coc(CN2CCN(c3ccccc3)CC2)cc1=O)Nc1ccccc1F | -0.456% (inactive) | 
49 | COc1cccc(C(c2c(O)cc(C)n(Cc3ccco3)c2=O)N2CCN(c3ccccc3)CC2)c1 (stereo not drawn) | -13.6% (inactive) | 
50 | Nc1c(C(=O)OCC(=O)Nc2ccc(OC(F)F)cc2)[nH]c(=O)[nH]c1=O | -1.54% (inactive) | 
51 | Cc1ccc(C)c(N2CCN(C(c3ccccc3)c3nnc(-c4ccccc4)o3)CC2)c1 (stereo not drawn) | -0.488% (inactive) | 
52 | CNC(=O)COC(=O)c1cc(-c2ccc(OC)cc2)nc2ccccc12 |  | 5.36 µM (active)
53 | O=C(/C=C\c1cn(-c2ccccc2)nc1-c1cccs1)N1CCOCC1 |  | 7.57 µM (active)
54 | COc1ccc(Cn2c(=O)c3oc4ccccc4c3n(CC(=O)Nc3ccc(F)cc3F)c2=O)cc1 | 1.11% (inactive) | 
55 | CSc1nnc2ccc(-c3ccc(C)cc3)nn12 | -14.2% (inactive) | 
56 | O=C(NCCN1CCOCC1)c1cccc(S(=O)(=O)Nc2ccc(F)cc2)c1 | 3.82% (inactive) | 
57 | COc1ccc(S(=O)(=O)NCC(=O)NCc2cc(=O)n(C)c(=O)n2C)cc1F | 4.13% (inactive) | 
58 | CC(=O)c1cccc(S(=O)(=O)N2CCC(n3nnc4cc(F)ccc43)CC2)c1 | 1.11% (inactive) | 
